The source of these data is PubChem BioAssay.

The source made the active and inactive calls.

The target of one assay is Albumin (Bos taurus) (UniProt P02769). Briefly: bovine serum albumin binders on microarray, profiling panel, artefact control for SMM control protein annotation, biochemical, small-molecule microarray, Alexa647 label, 635/667 nm fluorescence (AID 1118).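 Also: score merges 667 nm emission intensity and signal-to-noise per printed compound spot.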 As to conditions: BSA-A647 binding, fluorescence 635 nm, higher = more signal.
Sequence of Albumin (Bos taurus) (P02769 whole entry, looked up): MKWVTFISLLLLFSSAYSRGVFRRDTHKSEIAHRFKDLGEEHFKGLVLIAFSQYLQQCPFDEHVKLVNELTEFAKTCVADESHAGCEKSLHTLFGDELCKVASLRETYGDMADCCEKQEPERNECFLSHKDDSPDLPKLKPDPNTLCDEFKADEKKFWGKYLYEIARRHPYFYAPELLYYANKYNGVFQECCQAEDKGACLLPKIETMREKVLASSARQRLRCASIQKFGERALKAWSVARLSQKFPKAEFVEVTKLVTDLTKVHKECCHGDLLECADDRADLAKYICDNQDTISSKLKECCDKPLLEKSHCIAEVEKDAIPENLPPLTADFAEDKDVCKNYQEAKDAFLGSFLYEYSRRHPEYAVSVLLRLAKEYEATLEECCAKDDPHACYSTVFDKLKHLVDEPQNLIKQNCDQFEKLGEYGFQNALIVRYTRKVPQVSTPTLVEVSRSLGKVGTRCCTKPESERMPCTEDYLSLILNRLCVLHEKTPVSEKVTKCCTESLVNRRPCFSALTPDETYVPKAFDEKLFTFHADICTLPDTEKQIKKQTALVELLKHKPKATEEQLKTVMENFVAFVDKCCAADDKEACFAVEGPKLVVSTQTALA
Assay [1] can be described thus: small-molecule microarray binders of probe aXIP, primary screen, biochemical, NeuroSMM set, 635/667 nm fluorescence (AID 1119).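 Also: probe is the protein aXip251-270 applied at 1 µg/mL to compound-printed slides; binding of probe to printed compounds measured as 667 nm fluorescence plus signal to noise.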 The note with it: higher = more signal, called active from +8 up or from −8 down.
Assay [2] is described as follows: small-molecule binders of probe aNOTCH3, primary screen, biochemical, small-molecule microarray, 635/667 nm fluorescence (AID 1120).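 Also: probe is a biotin-tagged antibody raised against NOTCH3 rather than NOTCH3 protein; score merges spot fluorescence near 667 nm with spot signal to noise.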 The note with it: higher = more signal.
A short description of assay [3]: small-molecule binders of probe aNOTCH2, primary screen, biochemical, small-molecule microarray, 635/667 nm fluorescence (AID 1121).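 Also: score merges feature fluorescence read at 667 nm with its signal to noise.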 The note with it: higher = more signal.
The target in assay [4] is Carbonic anhydrase 2 (Homo sapiens) (UniProt P00918). Briefly: CAII small-molecule binders, profiling panel, biochemical, small-molecule microarray, Alexa647-labelled CAII (AID 1122). As to conditions: CAII-A647 binding fluorescence, higher = more signal.
A short description of assay [5]: COS7 lysate on small-molecule microarray, probe aHis, 635 nm (AID 1123).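 Also: z-score combines 667nm fluorescence intensity with signal-to-noise per printed compound spot.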 The note with it: COS7 cell lysate, fluorescence, higher = more signal.
Assay [6] can be described thus: compound binding in COS7 lysate, probe aLAP1, primary screen, cell lysate, small-molecule microarray (AID 1124).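 Also: lysate comes from COS7 cells expressing LAP1 and is applied at 0.3 µg/mL; score merges spot fluorescence near 667 nm with signal-to-noise over triplicate slides.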 The note with it: probe aLAP1, fluorescence, higher = more signal.
For the next assay, the system named is Sam68 (KHDRBS1). The assay can be described thus: Sam68 small-molecule binders, primary screen, biochemical, small-molecule microarray, 635 nm fluorescence (AID 1125).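 Also: score merges 667 nm channel intensity with signal to noise over triplicate slides.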 As to conditions: small-molecule microarray binding, higher = more signal.
The subject of assay [7] is Chordin-like protein 2 (CHRDL2). The assay can be described thus: CHRDL2 small-molecule binders, primary screen, biochemical, small-molecule microarray, 635 nm fluorescence (AID 1126).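 Also: printed compound slides probed with Chrdl2 protein at 4 µg/mL for 1 h at 4 C; score merges 667 nm emission intensity with signal to noise over three replicate slides.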 As to conditions: small-molecule microarray binding, fluorescence 635 nm; higher = more signal.
In assay [8] the target is Concanavalin-A (Canavalia ensiformis) (UniProt P02866). The assay can be described thus: ConA small-molecule binders, primary screen, artefact control for SMM control protein annotation, biochemical, small-molecule microarray, Alexa647 label, 635 nm (AID 1127).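 Also: z combines 667 nm emission intensity with signal-to-noise across three replicate slides.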 The note with it: ConA-A647 binding fluorescence, higher = more signal.
Sequence of Concanavalin-A (Canavalia ensiformis) (P02866 whole entry, looked up): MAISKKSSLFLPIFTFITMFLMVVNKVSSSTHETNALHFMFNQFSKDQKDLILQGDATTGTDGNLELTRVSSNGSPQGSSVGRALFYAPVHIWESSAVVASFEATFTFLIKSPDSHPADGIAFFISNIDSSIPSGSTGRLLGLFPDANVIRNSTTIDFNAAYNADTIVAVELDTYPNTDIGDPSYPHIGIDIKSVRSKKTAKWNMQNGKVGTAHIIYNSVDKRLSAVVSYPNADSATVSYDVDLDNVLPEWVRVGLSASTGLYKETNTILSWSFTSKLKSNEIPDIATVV
A short description of assay [9]: anti-His antibody binders, primary screen, artefact control for SMM control protein annotation, biochemical, small-molecule microarray, 635 nm fluorescence (AID 1128).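 Also: score merges feature fluorescence with signal-to-noise for each printed compound spot.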 As to conditions: anti-His Alexa647 antibody binding, higher = more signal.
Assay [10] has as its system Human papillomavirus type 1a E7 protein (residues 1-88). The assay can be described thus: HPV1a E7 small-molecule binders, primary screen, biochemical, small-molecule microarray, residues 1-88, 635 nm (AID 1129). The note with it: small-molecule microarray binding, fluorescence 635 nm; higher = more signal.
Assay [11] addresses Focal adhesion kinase 1 (Homo sapiens) (UniProt Q05397). The assay can be described thus: small-molecule microarray binders of FAK, primary screen, biochemical, 635/667 nm fluorescence, BSA, DTT (AID 1130).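 Also: composite of spot emission at 667 nm and signal to noise over triplicate slides.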 The note with it: PTK2 binding, 635 nm fluorescence, higher = more signal.
Assay [12] deals with Fibrinogen (Alexa647-labelled). Briefly: fibrinogen binders on compound microarrays, profiling panel, artefact control for SMM control-protein annotation, biochemical, small-molecule microarray, 635/667 nm fluorescence (AID 1131).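 Also: z-score merges 667 nm fluorescence with per-spot signal-to-noise over triplicate slides.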 The note with it: fibrinogen-A647 binding fluorescence, higher = more signal.
Assay [13] deals with Follistatin (Homo sapiens) (UniProt P19883). Briefly: follistatin binders on small-molecule microarrays, primary screen, biochemical, small-molecule microarray, 635/667 nm fluorescence (AID 1132). As to conditions: FST binding, 635 nm fluorescence, higher = more signal.
Sequence of Follistatin (Homo sapiens) (P19883 whole entry, looked up): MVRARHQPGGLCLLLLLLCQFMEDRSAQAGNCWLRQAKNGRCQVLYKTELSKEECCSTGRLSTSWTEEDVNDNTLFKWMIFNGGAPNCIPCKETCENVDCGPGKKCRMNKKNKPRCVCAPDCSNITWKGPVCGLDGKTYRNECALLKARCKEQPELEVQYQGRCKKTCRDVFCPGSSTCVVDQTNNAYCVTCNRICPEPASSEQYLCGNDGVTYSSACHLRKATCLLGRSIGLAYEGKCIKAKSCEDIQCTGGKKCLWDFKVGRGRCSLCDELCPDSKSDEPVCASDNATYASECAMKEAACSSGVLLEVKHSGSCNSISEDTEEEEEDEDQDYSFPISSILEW
Assay [14] addresses Fibroblast growth factor 2 (Homo sapiens) (UniProt P09038). Briefly: FGF2 binders on small-molecule microarrays, primary screen, biochemical, small-molecule microarray, 635/667 nm fluorescence (AID 1133). As to conditions: small-molecule microarray binding, FGF2, fluorescence 635/667; higher = more signal.
The nature of assay [15]: mitochondrial membrane potential change in A549 cells, profiling panel, cell-based, JC-1 fluorescence, basal, 24 h, 100 nL (AID 1138).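 Also: A549 lung adenocarcinoma cells under basal conditions with no added stimulus; test concentration not given here.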 The note with it: higher = more signal.
A further assay relates to Lefty1. The assay can be described thus: Lefty1 binders on small-molecule microarrays, primary screen, biochemical, small-molecule microarray, 635/667 nm fluorescence (AID 1139). The note with it: small-molecule microarray binding, fluorescence 635/667; higher = more signal.
For assay [16], the system named is wheat germ agglutinin (Triticum aestivum), Alexa647-labelled. Briefly: wheat germ agglutinin binders on compound microarrays, profiling panel, artefact control for SMM control-protein annotation, biochemical, small-molecule microarray, 635/667 nm fluorescence (AID 1140).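 Also: score merges 667 nm feature emission with signal to noise over triplicate slides.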 The note with it: WGA-A647 binding, 635 nm fluorescence, higher = more signal.
Assay [17] has as its target Luciferin 4-monooxygenase (Photinus pyralis) (UniProt P08659). The assay can be described thus: firefly luciferase enzyme inhibitors, primary screen, biochemical, luminescence, purified enzyme, 2006 set (AID 1141).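 Also: cell-free assay with purified firefly luciferase at 100 ng per well in PBS; test concentration not given here.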 The note with it: SteadyGlo luminescence, 30 min, higher = more signal, called active from +8 up or from −8 down.

Sequence of Fibroblast growth factor 2 (Homo sapiens) (P09038 whole entry, looked up): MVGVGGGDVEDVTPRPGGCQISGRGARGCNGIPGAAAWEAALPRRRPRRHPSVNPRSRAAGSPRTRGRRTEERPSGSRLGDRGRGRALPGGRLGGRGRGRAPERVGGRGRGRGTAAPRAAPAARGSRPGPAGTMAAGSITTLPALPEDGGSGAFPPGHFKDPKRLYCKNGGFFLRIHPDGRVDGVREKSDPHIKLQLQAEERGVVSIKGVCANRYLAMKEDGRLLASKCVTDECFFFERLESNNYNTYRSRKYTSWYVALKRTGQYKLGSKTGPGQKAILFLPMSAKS
Sequence of Focal adhesion kinase 1 (Homo sapiens) (Q05397 whole entry, looked up): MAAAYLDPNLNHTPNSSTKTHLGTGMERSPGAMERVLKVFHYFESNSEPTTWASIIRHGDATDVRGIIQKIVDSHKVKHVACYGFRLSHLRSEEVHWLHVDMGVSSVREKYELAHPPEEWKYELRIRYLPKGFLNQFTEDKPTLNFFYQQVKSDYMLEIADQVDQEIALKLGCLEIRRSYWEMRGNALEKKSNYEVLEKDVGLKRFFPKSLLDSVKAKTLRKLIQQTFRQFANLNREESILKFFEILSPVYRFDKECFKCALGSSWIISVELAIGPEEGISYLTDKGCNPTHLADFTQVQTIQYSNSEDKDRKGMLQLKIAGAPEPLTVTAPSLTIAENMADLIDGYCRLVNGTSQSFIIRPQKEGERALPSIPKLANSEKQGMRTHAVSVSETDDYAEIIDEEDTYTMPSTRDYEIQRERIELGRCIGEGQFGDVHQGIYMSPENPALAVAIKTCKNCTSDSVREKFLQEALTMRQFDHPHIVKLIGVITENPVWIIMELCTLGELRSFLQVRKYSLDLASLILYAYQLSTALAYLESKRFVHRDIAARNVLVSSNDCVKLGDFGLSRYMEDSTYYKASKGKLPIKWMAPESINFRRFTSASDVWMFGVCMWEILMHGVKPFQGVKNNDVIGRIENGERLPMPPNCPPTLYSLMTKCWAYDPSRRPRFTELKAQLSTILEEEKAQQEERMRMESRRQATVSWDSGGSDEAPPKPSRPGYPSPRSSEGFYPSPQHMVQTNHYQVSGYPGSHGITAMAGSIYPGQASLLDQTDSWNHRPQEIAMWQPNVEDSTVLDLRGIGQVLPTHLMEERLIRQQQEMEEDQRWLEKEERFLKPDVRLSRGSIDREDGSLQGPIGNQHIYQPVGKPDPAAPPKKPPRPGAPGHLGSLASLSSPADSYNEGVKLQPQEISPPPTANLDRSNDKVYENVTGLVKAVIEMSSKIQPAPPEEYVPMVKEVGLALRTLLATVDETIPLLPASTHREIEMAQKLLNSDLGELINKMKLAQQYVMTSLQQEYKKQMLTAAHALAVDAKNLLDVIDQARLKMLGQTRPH
Sequence of Luciferin 4-monooxygenase (Photinus pyralis) (P08659 whole entry, looked up): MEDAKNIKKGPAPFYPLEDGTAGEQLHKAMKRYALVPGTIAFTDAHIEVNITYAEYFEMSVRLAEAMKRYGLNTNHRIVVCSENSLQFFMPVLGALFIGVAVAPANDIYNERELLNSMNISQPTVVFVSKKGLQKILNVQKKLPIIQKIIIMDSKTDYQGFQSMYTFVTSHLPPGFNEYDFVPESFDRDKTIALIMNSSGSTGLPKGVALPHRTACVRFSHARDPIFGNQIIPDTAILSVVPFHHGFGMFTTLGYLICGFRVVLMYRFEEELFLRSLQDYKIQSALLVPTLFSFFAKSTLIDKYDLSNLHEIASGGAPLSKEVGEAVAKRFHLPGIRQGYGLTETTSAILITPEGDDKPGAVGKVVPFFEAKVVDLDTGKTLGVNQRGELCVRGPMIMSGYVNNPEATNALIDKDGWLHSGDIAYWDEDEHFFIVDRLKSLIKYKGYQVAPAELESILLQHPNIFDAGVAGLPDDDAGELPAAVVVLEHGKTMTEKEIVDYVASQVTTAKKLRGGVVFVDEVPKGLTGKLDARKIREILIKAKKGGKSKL

With `COc1cccc([C@H]2Oc3ccc(OC)cc3C(=NOCC[C@@H]3C=C[C@H](OC(C)=O)[C@@H](COC(C)=O)O3)[C@@H]2O)c1`, the composite z-score with Albumin (Bos taurus) was 0.869; in assay [2], 0.0293; in assay [3] it was -0.213; in assay [4], 0.36; in [5], 0.788; in assay [6], 0.687. The composite z-score with Sam68 (KHDRBS1) is 0.785; in assay [7] it was 0.503; in [8], 0.794; in [9], -0.972; in assay [10] it was 0.562; in [11], 0.292. Besides, the composite z-score in [12] stood at 0.967; in assay [13] it was 0.37; in [14] it was 0.462; in the assay with Lefty1 it was 0.329; in assay [16], 0.274. In addition, the composite Z-score in [1] is 0.551 (inactive). Further, the z-score is -0.806 in assay [15] and 1.14 (inactive) in [17].

In the case of `COC(=O)[C@H](C)NC(=O)CCC1CC(OC(=O)NCc2ccc3c(c2)OCO3)CC2(CCCC(COC(=O)NCCC(C)C)O2)O1` (stereo not given in full), the composite z-score in the assay with Albumin (Bos taurus) was 0.492; in assay [2] it was 0.0488; in [3] it was -0.114; in [4] it was 0.226; in assay [5] it was 0.891; in assay [6], -0.308. The composite z-score with Sam68 (KHDRBS1) worked out at 1.31; in [7], 0.0784; in assay [8] it was 0.0667; in [9], 0.363; in assay [10], 0.63; in [11], 0.73. Also, the composite z-score was 0.87 in assay [12]; 0.831 in assay [13]; 0.531 in assay [14]; 1.25 in the assay with Lefty1; 0.0551 in assay [16]. In addition, in assay [1], the composite Z-score was -0.436 (inactive). For the same molecule, the values for the z-score in [15] and in assay [17] were -0.822 and 0.977 (inactive), respectively.

Consider `CC(=O)OC[C@H]1O[C@H](C#CCC2CCCCC2)C=C[C@@H]1OC(C)=O`, for which the composite z-score in the assay with Albumin (Bos taurus) is 0.718; in assay [2] it was -0.154; in assay [3], -0.0632; in [4], 0.494; in assay [5], 0.853; in assay [6] it was 0.53. The composite z-score in the assay on Sam68 (KHDRBS1) was 0.953; in assay [7], 0.32; in assay [8] it was 1.04; in [9], 0.502; in assay [10], 0.916; in assay [11], -0.146. Besides, the composite z-score was 0.672 in assay [12]; 0.675 in assay [13]; 0.339 in assay [14]; 0.513 with Lefty1; 0.371 in assay [16]. The composite Z-score in assay [1] was -0.106 (inactive). Moreover, the z-score in assay [15] was 0.587; in assay [17], -2.68 (inactive).

On to `C=CC[C@@H]1C=C[C@H](ON=C(C)CCN2CCCc3nc(C)c(C)cc32)[C@@H](CO)O1`, for which the composite z-score with Albumin (Bos taurus) was -0.858; in assay [2] it was 0.712; in assay [3], 0.276; in assay [4], -0.1; in [5], 0.735; in [6] it was 0.629. In addition, the composite z-score with Sam68 (KHDRBS1) was 1.32; in assay [7] it was 1.3; in assay [8], -0.12; in assay [9], 0.229; in assay [10], 0.736; in [11], 0.817. Moreover, the composite z-score in assay [12] is -0.355; in assay [13], 1.25; in [14], 1; in the assay on Lefty1, 1.16; in assay [16], -0.205. In addition, the composite Z-score in assay [1] is 2.94 (inactive). Moreover, the z-score in assay [15] is 0.289; in assay [17] it was 0.949 (inactive).

For the molecule `CO[C@@H]1C=CCC(=O)N[C@@H](C)C(=O)OC[C@@H](OC)[C@H](C)C=CCC(=O)OC[C@H]1C`, the composite z-score was -1.01 in the assay with Albumin (Bos taurus); -0.0967 in assay [2]; -0.123 in [3]; -0.689 in [4]; -1.2 in assay [5]; 0.0645 in assay [6]. Further, the composite z-score in the assay with Sam68 (KHDRBS1) was 0.451; in [7], 1.49; in assay [8] it was -1.09; in [9], 0.207; in assay [10] it was -0.724; in assay [11] it was -0.397. The composite z-score in [12] is -0.556; in [13] it was 1.39; in assay [14], 0.615; with Lefty1, 1.59; in assay [16], -0.87. Also, in [1], the composite Z-score is 0.914 (inactive). The z-score is 1.04 in [15] and -0.461 (inactive) in assay [17].
